These results are taken from PubChem BioAssay (Tox21).

Activity calls are given as the source filed them. Entries that show only a call come without a potency. The call rests on the fitted dose curve.

The target of this experiment is Gonadotropin-releasing hormone receptor (Homo sapiens) (UniProt P30968). Nature of the experiment: Human gonadotropin-releasing hormone receptor (GnRHR) small molecule agonists, calcium flux assay in GnRHR-HEK293 cells (AID 1920063). Further: nearly all actives have a fitted effect of over 35% in size. Particulars: calcium flux fluorescence, agonist mode; series mostly up to 57.6 µM. An excerpt: National Center for Advancing Translational Sciences [NCATS]
Gonadotropin-releasing hormone receptor (Homo sapiens), sequence (P30968 whole entry, looked up): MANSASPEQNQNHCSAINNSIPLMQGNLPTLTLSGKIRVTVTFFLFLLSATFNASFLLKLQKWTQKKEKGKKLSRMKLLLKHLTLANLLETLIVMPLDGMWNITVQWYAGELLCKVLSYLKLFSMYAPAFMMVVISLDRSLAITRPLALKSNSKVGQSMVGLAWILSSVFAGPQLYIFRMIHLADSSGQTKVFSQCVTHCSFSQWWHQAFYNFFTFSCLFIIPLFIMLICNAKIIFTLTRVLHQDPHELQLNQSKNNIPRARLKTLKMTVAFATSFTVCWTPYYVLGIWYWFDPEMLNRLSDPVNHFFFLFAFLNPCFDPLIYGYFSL
Division of Preclinical Innovation [DPI]
U.S. Environmental Protection Agency [EPA]
National Institutes of Environmental Health Sciences [NIEHS]
National Toxicology Program [NTP]
U.S. Food and Drug Administration [FDA]
Gonadotropin-releasing hormone receptor (GnRHR) is a G-protein-coupled receptor (GPCR) and acts (through phospholipase C) to increase intracellular inositol trisphosphate and then release intracellular calcium stores. Cell-based GnRHR-Hek293 calcium influx assay is using HEK293 cells that have been genetically engineered to express the human GnRHR, which activity can be measured by calcium signaling. A compound/drug can activate (agonist) GnRHR that can be monitored by levels of intracellular calcium.
GnRHR-HEK293 cells developed by Codex Corp contain human GnRHR reporter gene, which was stably integrated into HEK 293 cells. The compound activation can be detected by fluorescence intensity via calcium flux assay. This cell line has been used to screen the Tox21 10K compound library to identify GnRHR agonists.
GnRHR-Hek293 cells were dispensed at 1500cells/4uL/well in 1536-well black wall/clear bottom plates using a multidrop dispenser. After the assay plates were incubated at a 37 C/5% CO2 incubator for 18 hours, 4 uL of Calcium Dye Solution was added to each well. The plates were incubated at 37 C for 1 hour. For agonist mode, 23 nL of compounds dissolved in DMSO, positive controls or DMSO only was transferred to the assay plate by a pin tool station. The fluorescence intensity in the plates was measured using FDSS 7000EX kinetic plate reader with a filter set of Ex/Em=480/540 for 3 min at 1 sec intervals. Each test compound was measured at 15 concentrations and in triplicates.
For `O=S(=O)(O)c1ccccc1O`, the Potency entry was “inactive”.

Regarding `CCCN1CCCC[C@H]1C(=O)Nc1c(C)cccc1C`, the Potency result is “inactive”.

As to `CC(C)(C)C1CCCCC1O` (stereo not given), the Potency result was “inactive”.

Regarding `O=C(O)c1cc(N=Nc2ccc(S(=O)(=O)Nc3ccccn3)cc2)ccc1O`, the Potency entry was “inactive”.

In the case of `CCCCCCCO`, the Potency entry was “inactive”.

Consider `N#Cc1cc(NC(=O)C(=O)O)c(Cl)c(NC(=O)C(=O)O)c1`, for which the Potency entry is “inactive”.

As for `CCN(C=O)CC`, the Potency result is “inactive”.

As for `Cn1sccc1=O`, the Potency result is “inactive”.

On to `OCC1CCC(CO)CC1` (stereo not given), for which the Potency result is “inactive”.

In the case of `COC(=O)C1=C(C)NC(C)=C(C(=O)OCC(C)C)C1c1ccccc1[N+](=O)[O-]` (stereo not given), the Potency result is “inactive”.

`CCCCCCCCCCCCCC[P+](CCCC)(CCCC)CCCC`: the Potency entry was “inactive”.

Regarding `OCCc1ccccn1`, the Potency result was “inactive”.

Regarding `c1ccc2c(c1)CCC2`, the Potency entry is “inactive”.

For the molecule `CCOc1c(N2CCOCC2)cnn(C)c1=O`, the Potency result was “inactive”.

In the case of `C=CC(=O)OCCCCCCCC`, the Potency entry was “inactive”.

On to `O=S(=O)(Oc1ccc(Cl)cc1Cl)c1ccccc1`, for which the Potency result is “inactive”.

For `CC1=CC(C)C(C=O)CC1` (stereo not given), the Potency entry is “inactive”.

For `CC[C@H](C)[C@@H](C(=O)O)n1sc2ccccc2c1=O`, the Potency entry was “inactive”.

For the molecule `C[N+](C)(CCOc1ccccc1)Cc1cccs1`, the Potency entry was “inactive”.

With `O=C1OC(=O)c2ccc3c4c(ccc1c24)C(=O)OC3=O`, the Potency result was “inactive”.

On to `Cc1cnccn1`, for which the Potency entry was “inactive”.

Regarding `c1ccc(CSCc2ccccc2)cc1`, the Potency result was “inactive”.

Regarding `CC(C)NCC(O)COc1cccc2ccccc12` (stereo not given), the Potency entry is “inactive”.

Regarding `Cc1nc(-c2ccc3c(c2)CCN(CCC2CCC(NC(=O)/C=C/c4ccc(F)cc4)CC2)CC3)no1` (stereo not given), the Potency entry is “inactive”.

As to `Cc1cccc(C)c1NC(=O)CC12CCCN1CCC2`, the Potency result was “inactive”.

Consider `CC(C)NC(=O)c1ccccc1N`, for which the Potency result was “inactive”.

With `O=C(O)c1cc(=O)[nH]c(=O)[nH]1`, the Potency result was “inactive”.

On to `N=C(N=C(N)N)N1CCOCC1`, for which the Potency result is “inactive”.

Regarding `Cc1ccc(N)cc1[N+](=O)[O-]`, the Potency entry is “inactive”.

As to `CCCCCC1CCCC(=O)O1` (stereo not given), the Potency entry is “inactive”.

Turning to `O=C(O)[C@@H](O)[C@H](O)[C@H](O)[C@@H](O)C(=O)O`, the Potency result is “inactive”.

For `CC1=CC(=O)c2ccccc2C1=O`, the Potency result is “inactive”.

`COC(=O)c1ccc(C)cc1C1=NC(C)(C(C)C)C(=O)N1` (stereo not given): the Potency entry is “inactive”.

Regarding `COc1ccc(C(=O)NCc2ccc(OCCN(C)C)cc2)cc1OC`, the Potency entry is “inactive”.

Regarding `CC1(C)C(=O)N(Br)C(=O)N1Cl`, the Potency entry was “inactive”.

In the case of `O=C1CCC(=O)O1`, the Potency entry was “inactive”.

As to `CCC(=O)O[C@@H]1C[C@H]2CC[C@]1(C)C2(C)C`, the Potency result is “inactive”.

Take `O=C(Oc1ccccc1)c1ccc(O)cc1`: the Potency result was “inactive”.

For `COc1ccc(C#N)cc1`, the Potency entry was “inactive”.

As to `CC(=O)[O][Al][O]C(C)=O`, the Potency result is “inactive”.
